# AMA1 RON2 block – qHTS for Inhibitors of AMA1-RON; Towards Development of Antimalarial Drug Lead: Primary Screen | Plasmodium falciparum AMA1 (3D7) - RON2 peptide interaction | AlphaScreen AMA1-biotinylated RON2 peptide binding | Potency, µM (series often up to 58.2 µM), usual class: inhibitors | 0.2% of 360,000 active | AID 720542, 2013; also: nearly all actives have a fitted effect of over 45% in size
#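 AMA1 (3D7) with his tag at 25 nM final met compounds first, then biotinylated RON2 peptide at 25 nM; detection used donor plus acceptor beads, 10 µg/mL apiece, read by AlphaScreen after 30 min at room temperature.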
# Pf growth 48h – Primary qHTS for delayed death inhibitors of the malarial parasite plastid, 48 hour incubation; 5.9% of 310,000 active; Potency, µM (top dose mostly 28.7 µM), most hits filed as inhibitors; AID 504832, 2011; P. falciparum luciferase growth in erythrocytes, 48 h
#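 In quantitative HTS format, infected erythrocytes bearing luciferase-reporter parasites were treated for a single generation at 37 C. Luminescence after adding detection reagent served as the growth measure.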
# Pf growth 96h – Primary qHTS for delayed death inhibitors of the malarial parasite plastid, 96 hour incubation; P. falciparum luciferase reporter growth, 96 h; Potency, µM (titrated, usually from 28.7 µM), usual class: inhibitors; 6.9% of 320,000 active; AID 504834, 2011
#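 Compounds incubated with erythrocytes infected by luciferase-expressing P. falciparum (2% hematocrit, 0.05% parasitemia final) for 96 hours, 37 C in 5% CO2. Growth inhibition scored as decreased luciferase luminescence.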
# SARS PLP yeast – qHTS of Yeast-based Assay for SARS-CoV PLP; Potency, µM (top dose mostly 32.9 µM), hits mostly activators; S. cerevisiae expressing SARS-CoV PLpro, growth rescue; 0.19% of 330,000 active; calls by dose curve; also: nearly all actives have a fitted effect of over 55% in size
# Numbers stand for hits; n = inactive; u = inconclusive; x = no result shown; [ ] = remark or other dose. Hits are enriched below; roughly 9.4% of the tested compounds scored in any of these assays. Unless noted, calls follow the shape of the dose curve; as a rule, active = well fitted curve in the direction sought with a large enough effect; inconclusive = small, poorly fitted or top-dose-only effect, or another doubt; inactive = no such curve, though single readings can be large; an effect the other way counts as inactive or inconclusive.
SMILES,AMA1 RON2 block,Pf growth 48h,Pf growth 96h,SARS PLP yeast
CCSc1ccc([C@@H]2[C@@H]3C(=O)N(CC)C(=O)[C@@H]3[C@]3(C(=O)OC)CCCCN23)cc1OC,n,13µM,u,n
O=[N+]([O-])c1ccc(Sc2cccc[n+]2[O-])c2nonc12,n,2.9µM,0.83µM,n
Cc1sc2nc(CN3CCCC3)nc(N3CCN(S(=O)(=O)c4cccs4)CC3)c2c1C,n,u,u,n
CCOC(=O)/C(C#N)=C/Nc1ccccc1OC,n,n,n,n
Cc1cccc(C)c1-n1c(C)cc(/C=C2\NC(=O)NC2=O)c1C,n,12µM,12µM,n
CC(C)CCOP(=O)(c1ccc(N(C)C)cc1)C(O)c1c(Cl)cccc1Cl (stereo not given),n,10µM,12µM,n
COC(=O)[C@@]12CCCCN1[C@H](c1ccc(SC3CCCCC3)c(OC)c1)[C@@H]1C(=O)N(C)C(=O)[C@@H]12,n,8.3µM,8.3µM,n
O=[N+]([O-])c1ccc(N2CCN(C(=S)Nc3ccc(F)cc3)CC2)cc1,n,u,n,n
O=C(Nc1ccc(NC(=O)c2ccc([N+](=O)[O-])cc2[N+](=O)[O-])cc1)c1ccco1,u,u,n,n
COc1ccc([C@]23Cc4ccccc4C(O2)C2=C(CCCC2=O)O3)cc1,x,u,1.5µM,n[6.58 µM]
S=c1[nH]nc(-c2ccc(Cl)cc2Cl)n1-c1ccc2c(c1)OCCO2,n,n,n,n
COP(=O)(OC)c1nc(-c2cccc3ccccc23)oc1NCc1ccccc1,n,u,u,n
O=[N+]([O-])c1ccc(Nc2ccccc2)c2nonc12,u,n,n,n
CCOC(=O)C(NC(=O)NCc1ccc(OC)cc1)(OCC)C(F)(F)F (stereo not given),n,n,9.3µM,n
Cc1cc(Cl)c(O)c(-n2nc3ccccc3n2)c1,n,n,n,n
Cc1nn(C)c(NC(=O)c2ccc(Cl)cc2)c1Cl,n,u,n,n
CCOC(=O)c1c(CN2CCCCC2)n(C)c2cc(Br)c(O)c(CN(C)C)c12,n,x,11.7µM,n
CCC(C)Sc1ccc([C@@H]2[C@@H]3C(=O)N(C)C(=O)[C@@H]3[C@]3(C(=O)OC)CCCCN23)cc1OC (stereo not given in full),n,u,u,n
O=C(Nc1ccc(Oc2cccnc2)cc1)c1ccc([N+](=O)[O-])cc1,n,u,n,n
O=C1c2ccc(-c3ccc(F)cc3OCc3ccccc3)cc2S(=O)(=O)c2cccc(C(=O)N3CCCC3)c21,n,4.65µM,u,n
CCc1n[nH]c(=O)n1Cn1c(CC)n[nH]c1=O,n,x,10µM,n
Cc1cccc(-c2noc(Cc3ccccc3)n2)c1,n,n,n,n
O=C(Nc1ccncc1)c1ccc(Cl)c(Cl)c1,n,u,2.94µM,n
N#Cc1c(NC(=O)CSc2ncnc3c2cnn3-c2ccccc2Cl)sc2c1CCCC2,n,n,n,n
CCOP(=O)(c1ccccc1)c1nc(-c2ccccc2C)oc1NCc1ccccc1 (stereo not given),n,12µM,u,n
SMILES,AMA1 RON2 block,Pf growth 48h,Pf growth 96h,SARS PLP yeast
Cc1sc2nc(CN3CCCCC3)nc(N3CCN(C(=O)c4ccco4)CC3)c2c1C,n,7.4µM,u,n
CCOC(=O)[C@@H]1[C@H]2COc3cc(OC)ccc3[C@@H]2N2C(=O)N(c3ccc(C(F)(F)F)cc3)C(=O)[C@]12C,n,u,12µM,n
O=C(Nc1ccc(Nc2ccncc2)cc1)c1ccc(Nc2ccnc3ccc([N+](=O)[O-])cc23)cc1[N+](=O)[O-],u,1.47µM,0.522µM,n
COC(=O)c1c(C)[nH]c(C(=O)COC(=O)c2c(C)noc2C)c1C,n,n,n,n
CCCOP(=O)(c1ccc(N(C)C)cc1)C(O)c1c(Cl)cccc1Cl (stereo not given),n,u,8.3µM,n
COc1ccc(CNCCC(c2ccccc2)C2CCOC(C)(C)C2)cc1 (stereo not given),n,u,u,n
CCOC(=O)c1c(CSc2ccccc2)n(C)c2cc(Br)c(O)c(CN(C)C)c12,u,9.28µM,u,n
CCOc1ccc(C(C)NC(=O)Cc2ccccc2F)cc1OCC (stereo not given),n,u,1.31µM,n
COC(=O)C(Cc1ccc(O)cc1)NC(=O)CCc1ccco1 (stereo not given),n,n,n,n
CCN1C(=O)/C(=C/c2ccc(N3CCCC3)cc2)NC1=S,u,n,8.28µM,n
COc1cc(O)c(C(CCN2CCOCC2)c2cc(OC)c(OC)c(OC)c2)c(OC)c1 (stereo not given),n,u,u,n
O=C(C1=C(O)C(=O)N(CCc2ccccc2)C1c1cccnc1)c1ccco1 (stereo not given),n,6.6µM,n,n
CCOP(=O)(OCC)C(Nc1cccc(C(F)(F)F)c1)c1ccc(C)cc1 (stereo not given),n,10.4µM,u,n
O=C(CSc1nc2ccccc2c(=O)n1-c1ccc(Cl)cc1)N/N=C/C=C/c1ccccc1[N+](=O)[O-],n,u,9.3µM,n
CC1=NN(c2ccccc2)C(=O)/C1=C\c1ccc(Oc2ccc([N+](=O)[O-])cc2[N+](=O)[O-])cc1,n,n,n,n
O=C(CNC(=O)C12CC3CC(CC(C3)C1)C2)OCc1ccc(F)cc1Cl,n,n,n,n
O=C(CSc1nc2ccccc2c(=O)n1-c1ccccc1F)Nc1ccc2c(c1)CCC2,n,u,u,n
CC(C)(C)OC(=O)NCc1ccc(CNC(=O)c2nc[nH]c2C(=O)N2CCc3ccccc3C2)cc1,n,u,u,n
C[C@H](NC(=O)c1nc[nH]c1C(=O)NCc1ccc(CNC(=O)OC(C)(C)C)cc1)C(=O)OC(C)(C)C,n,u,1.3µM,n
CC(C)C(=O)NCCCc1ccccc1,n,n,n,n
CCOC(=O)C(CC)(CCC(=O)O)c1csc(N)n1 (stereo not given),n,x,x,n
CC1(c2nc3ccccc3[nH]2)CCC(=O)N1Cc1ccccn1 (stereo not given),n,x,x,x
CC1Cc2cc(S(=O)(=O)CCC(=O)NC3CCCCC3)ccc2N1C(=O)C1CC1 (stereo not given),n,u,u,n
CCOC(=O)c1[nH]c2ccccc2c1NC(=S)Nc1cccc(C)c1,n,n,n,n
Cn1c(=O)oc2cc(S(=O)(=O)NCCN3CCc4ccccc4C3)ccc21,n,n,8.3µM,u
Cc1cccc2c1N(CCOc1ccc(C(C)(C)C)cc1)C(=O)C2=O,n,10µM,n,n
O=C(COC(=O)Cc1ccsc1)Nc1ccc(Br)cc1,n,n,n,n
COc1cc([N+](=O)[O-])ccc1NC(=O)c1cccc(NC(=O)C(C)C)c1,n,n,n,n
CCOc1ccc(C(C)NC(=O)Cc2ccccc2)cc1OCC (stereo not given),n,2.33µM,2.08µM,n
